# From ChEMBL document CHEMBL3988442, “University of Dundee, Small-Polar-MMV Screening Library” (2021)
# Hit rate of the full screen: of about 69,000 compounds, about 950 (1.4%) showed an effect of 50% or more. The sample as a whole holds a higher share of strong results than the screen did.
# Tested on: Mycobacterium tuberculosis
# Assay: Cornell M. t heat shock assay; also: in the data most compounds retested in dose-response had high values
# Assay type: functional, organism-based
# Design: dose or concentration left out as unconfirmed
row,SMILES,Percent Effect [%]
1,CC(C)NC(=O)CNC(=O)c1csc(Cc2ccccc2F)n1,-1.27
2,CC(C)(C)c1cc(CN2C[C@H]3CC[C@@H]2CN(Cc2ccccn2)C3)n[nH]1,99.23
3,CCn1nc(C(C)C)cc1C(=O)NCCCOC,4.35
4,CC(C)(C)C(=O)NC(c1nccs1)C1CCN(CC2CCCCC2)CC1.Cl (stereo not given),4.524
5,CO[C@@H]1CCN(C(=O)c2ccsc2)[C@@H]2CN(CC3CC3)C[C@@H]21.O=C(O)C(F)(F)F,9.15
6,COCCN(C)Cc1cc(Cl)ccc1OCC(O)CN1CCCCCC1 (stereo not given),4.611
7,O=C1CCCC2=C1C(c1ccccc1Cl)Nc1nonc1N2 (stereo not given),3.129
8,O=C(O)C(F)(F)F.O=C(O)C(F)(F)F.c1ccc(OCC2C[C@@H]3[C@@H](C2)OCCN3Cc2ccoc2)nc1 (stereo not given in full),14.26
9,CCc1ccc(CN2C[C@H](OC)[C@H]3COC[C@H]32)o1.O=C(O)C(F)(F)F,46.3
10,COCCO[C@H]1CCN(Cc2ccsc2)[C@H]1Cc1cccnc1.O=C(O)C(F)(F)F.O=C(O)C(F)(F)F,-33.79
11,CCC(=O)N1CCC2(CC1)c1nc[nH]c1CCN2S(C)(=O)=O,-7.001
12,O[C@@H]1CN(c2nc3ccccc3o2)CC[C@H]1c1ccc2c(c1)OCO2,-10.34
13,CC(=O)N1CCC(=O)N(C2CCCC2)Cc2ccccc21,18.8
14,Cc1nc(N2CCCC2)ccc1NCc1ccccn1,4.716
15,Cc1cccc(CN2CC[C@H]3[C@@H]2CC(=O)N3CC2CC2)n1.O=C(O)C(F)(F)F,-9.975
16,O=C(O)C(F)(F)F.O=C(c1ccc[nH]1)N1CCn2cc(Cn3cccn3)nc2C1,-0.1806
17,CCc1[nH]c2c(CNc3nc(C)cc(NC)n3)cc(C)cc2c1C,100.6
18,CC(C)(C)c1ncc(C(=O)NC(C(N)=O)c2ccccc2)s1 (stereo not given),-32.92
19,COc1ccccc1CN1CCCCC1c1n[nH]cc1-c1cc(C)no1.Cl (stereo not given),14.98
20,CCOC1COC2(CCN(Cc3cccc(C#N)c3)CC2)C1.O=C(O)C(F)(F)F (stereo not given),-5.189

row,SMILES,Percent Effect [%]
1,O=C(CCc1nnc(-c2ccccc2)o1)N1CCCC1c1ccc[nH]1 (stereo not given),-1.66
2,CCc1c(C)sc(NC(=O)CN2CCOCC2)c1C(=O)OC,24.22
3,CCN1CC2(CCOCC2)c2cc(NS(=O)(=O)CC)ccc21.O=C(O)C(F)(F)F,51.54
4,COc1nccnc1N1C[C@@H]2CC[C@H](C1)N(CC=C(C)C)C2=O,-19.62
5,COc1ccc2[nH]cc(C(=O)N3CC[C@H](CO)[C@@H](O)C3)c(=O)c2c1,-0.5763
6,CC(C)Nc1ccnc(N2Cc3cnc(C(C)(C)C)nc3C2)n1,52.72
7,Cc1cc(N2CCN(Cc3cn(C)nc3C)CC2)cc(C2CCNC2)n1.Cl (stereo not given),-5.922
8,C[C@H]1C(=O)NC[C@H]2CN(CCc3ccccc3)C[C@H]21.O=C(O)C(F)(F)F,-3.474
9,Br.Cc1cccc(N(CC(=O)c2ccccc2)C2=NCCCCC2)c1,15.52
10,CCOC(=O)N1CC2(CCNCC2)c2cc(Cl)ccc21.Cl,-1.259
11,Cc1ccc(N2CCCC3(COCCN(c4ccccn4)C3)C2)nn1.O=C(O)C(F)(F)F (stereo not given),-19.77
12,Cc1ccc2c(c1)SCC(=O)N2CC(=O)N1CCCC1c1nccs1 (stereo not given),34.79
13,N#Cc1ncn(Cc2c(F)cccc2Cl)n1,-2.259
14,COC[C@@H]1CCC[C@]12CN(Cc1ccco1)CCO2.O=C(O)C(F)(F)F,-13.34
15,Cc1cccc(-c2noc(CN3CCOCC3C)n2)c1 (stereo not given),-19.27
16,CN(C(=O)NCc1nccn1Cc1ccccc1)C1CC1,-34.67
17,COCC1c2nnn(CC3CC3)c2CCN1C(=O)c1ccnnc1 (stereo not given),-6.272
18,O=C1C[C@H]2CC[C@@H](CN1)N2C(=O)CCc1ccccc1,16.33
19,Cc1nc(COC[C@@H]2CC[C@H]3[C@H](CCN3c3ncccn3)O2)cs1.O=C(O)C(F)(F)F,3.819
20,Cc1nc(CN2CCOCC3(CCN(c4cnccn4)CC3)C2)cs1.O=C(O)C(F)(F)F,-3.315

row,SMILES,Percent Effect [%]
1,O=C1CN(Cc2nnc(-c3ccccc3Br)o2)CCN1,14.67
2,CCOCCCn1c(NC(=O)c2ccc(C)nc2)nc2ccccc21,25.39
3,CC(C)C(=O)N1CC[C@@H]2[C@H](CC1)N(Cc1cccnc1)CCS2(=O)=O.O=C(O)C(F)(F)F.O=C(O)C(F)(F)F,-30.61
4,COc1cc(N2C[C@@H]3CC[C@H](C2)N(CC2CCC2)C3=O)ncn1,-13.86
5,Cl.Cn1ccnc1N1CCN(C(=O)Cc2ccccc2)CC1,-7.185
6,FC1(F)CCN(Cc2cccnc2)CC12CCN(c1ccccc1)C2.O=C(O)C(F)(F)F.O=C(O)C(F)(F)F.O=C(O)C(F)(F)F (stereo not given),107.1
7,O=C(c1ccc[nH]1)N1CCCn2c(CN3CCCCC3)nnc2C1,16.28
8,Cc1cnc(CN(C)C2CCN(Cc3nc4ccccc4n3C)C2)o1 (stereo not given),96.91
9,O=C(CC1CCCC1)N1C[C@H](Oc2cccnc2)[C@H]2OCCC[C@H]21.O=C(O)C(F)(F)F,0.71
10,CCOc1cccc2c1OCC(=O)N(c1ccc(N(C)C)cc1)C2,78.25
11,Cc1cc(CN2CCC(CNC(=O)Cc3ccc(F)cc3)C2)[nH]n1 (stereo not given),-9.663
12,COCCN1C[C@H]2CC[C@@H]1CN(Cc1cc(=O)c3cc(C)ccc3[nH]1)C2,51.84
13,CCc1cc(C(F)(F)F)n2nc(C3CCCN3C3CCSCC3)cc2n1.O=C(O)CC(O)(CC(=O)O)C(=O)O (stereo not given),5.555
14,COCCn1c(-c2cccc(OC)c2)cnc1NC(=O)NCCC(C)C,67.45
15,CCCS(=O)(=O)NCc1ncc(C)c(OC)c1C,51.82
16,CNc1cc(CCNC(=O)C2CCCC2)nc(-c2ccccn2)n1,89.44
17,Cl.O=C1CC2(CCNCC2)C(=O)N1c1cccc(F)c1,-6.229
18,CNC(=O)CN1CCOCC2(CCCN(Cc3ccc(F)cc3)C2)C1.O=C(O)C(F)(F)F.O=C(O)C(F)(F)F (stereo not given),-6.144
19,CCC(C)Oc1ccc(CNCCNS(C)(=O)=O)cc1Cl (stereo not given),14.23
20,Cc1cc(CNc2nccc(N)n2)c2[nH]c(C)c(C)c2c1,6.431
